According to PubChem BioAssay (NCI):
About 83,000 compounds went through this panel and 20% of them were active in at least one assay; those are over-represented in the sample as a whole.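 The endpoint reported here, percent growth, reads 100 for growth as untreated, 0 for no net growth and -100 for all cells dead.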 Active and inactive are the calls of the source. Rule for the calls: active = growth percent below 10; inactive = the rest.

Columns and labels:
Experiment in all cases: NCI-60 one-dose screen, 48 h (100 = growth as untreated, 0 = no growth, -100 = all killed)
Settings in all cases: 10 µM
[1] = tested on: NCI-H23 lung
[2] = tested on: NCI-H226 lung
[3] = tested on: NCI-H322M lung
[4] = tested on: HOP-62 NSCLC
[5] = tested on: NCI-H460 lung
[6] = tested on: NCI-H522 lung
[7] = tested on: A549/ATCC NSCLC
[8] = tested on: 786-0 renal
[9] = tested on: COLO 205 colon
[10] = tested on: DU-145 prostate
[11] = tested on: MALME-3M melanoma
[12] = tested on: MDA-MB-231 breast
[13] = tested on: RXF 393 renal
[14] = tested on: SF-268 CNS
[15] = tested on: SF-295 CNS
[16] = tested on: SF-539 CNS
[17] = tested on: UACC-257 melanoma
[18] = tested on: M14 melanoma
[19] = tested on: HCT-15 colon
[20] = tested on: K-562 leukemia

Measured: growth

CN(C)CCS(=O)(=O)CCN(C)C
inactive: [1] 107% | [2] 105% | [3] 113% | [4] 108% | [5] 97% | [6] 117% | [7] 106% | [8] 98.7% | [9] 105% | [10] 103% | [11] 117% | [12] 88.5% | [13] 99.2% | [14] 107% | [15] 110% | [16] 100% | [17] 110% | [18] 96.7% | [19] 103%

Oc1[nH]c2ccc(Cl)cc2c1/C=c1/ccc2c(c1)N=C(c1cc(F)cc(F)c1)N=2
inactive: [1] 64% | [2] 86.1% | [3] 93.2% | [4] 58.7% | [5] 63.8% | [6] 33.7% | [7] 57.4% | [8] 85.9% | [9] 77.1% | [10] 81.8% | [20] 14.8% | [12] 79.3% | [13] 61.6% | [15] 46.7% | [16] 83.3% | [17] 70.5% | [18] 68.5% | [19] 46.1%

Clc1nc(Cl)c2c(ncn2C/C=C\Cn2cnc3c(Cl)nc(Cl)nc32)n1
active: [1] -15.8% | [2] -80.1% | [3] 8.09% | [5] 0.846% | [6] -70.6% | [7] -79.4% | [8] -4.46% | [9] -51.5% | [20] -20.6% | [11] -84.8% | [12] -100% | [14] 6.36% | [15] -10.7% | [16] -71.6% | [18] -10.5% | [19] -85.4%
inactive: [4] 11.2%

Nc1ncn([C@@H]2O[C@H](CO)[C@@H](O)[C@H]2O)c(=O)n1
active: [4] 2.42% | [5] -1.73% | [6] 4.49% | [9] 6.61% | [12] -3.92% | [16] 3.27%
inactive: [1] 37.2% | [2] 45.9% | [3] 15.9% | [7] 16.5% | [8] 23.8% | [10] 11.5% | [14] 33.8% | [15] 28.4% | [17] 48% | [18] 19.7% | [19] 22.9%

O=C1OCC2=C1C(c1cccc(Br)c1)c1cc3c(cc1N2CCO)CCC3 (configuration not stated)
active: [2] -15.7% | [5] -6.92% | [6] -31.4% | [9] -29.1% | [10] -28.9% | [12] -13% | [15] -9.25% | [16] -1.5% | [19] 8.3%
inactive: [1] 21.1% | [3] 36.8% | [4] 28.4% | [7] 12.5% | [8] 19.1% | [20] 19.4% | [13] 29.5% | [14] 14.4% | [18] 12.8%

COc1cc2c(cc1OCCCN1CCN(c3ncnc4ccccc34)CC1)N=CC1CCCN1C2=O (configuration not stated)
active: [1] -8.7% | [2] -50.1% | [3] -3.85% | [4] 4.07% | [5] 8.4% | [6] -37.7% | [7] -2.44% | [8] 7.51% | [9] -42% | [20] -24.8% | [11] -71.7% | [12] -34.4% | [15] -20.9% | [16] -82.7% | [18] -46.8% | [19] 1.25%
inactive: [14] 10.3%

CC[C@H]1CCC/C=C/[C@@H]2C[C@H](O)C[C@H]2[C@H](O)/C=C/C(=O)O1
inactive: [4] 25.2% | [20] 10.3% | [16] 30.9%
active: [1] -12.8% | [2] -1.27% | [3] -2.58% | [5] 6.08% | [6] -56.8% | [7] 5.74% | [8] -49% | [9] -97.2% | [10] 3.43% | [12] -88.4% | [13] -29.2% | [14] 8% | [15] -1.83% | [17] -13.6% | [18] 2.47% | [19] 8.78%

CC1CC(=O)OC(C)C1 (configuration not stated)
inactive: [1] 102% | [2] 93.1% | [3] 103% | [4] 92.2% | [5] 104% | [6] 103% | [7] 95.8% | [8] 101% | [9] 112% | [10] 111% | [11] 98.7% | [12] 113% | [13] 104% | [14] 111% | [15] 94.6% | [16] 98.5% | [17] 111% | [18] 100% | [19] 104%

COc1cc([C@@H]2c3cc4c(cc3C(Br)[C@H]3COC(=O)[C@H]23)OCO4)cc(OC)c1OC (some centres not stated)
active: [1] 4.09% | [4] -13% | [5] -50.8% | [6] -46.5% | [7] -24% | [8] 9.16% | [9] -88.4% | [10] -82.4% | [12] -5.49% | [14] -29.9% | [15] -15.4% | [16] -44.5% | [18] -8.65% | [19] -3.53%
inactive: [2] 97.8% | [3] 42.2% | [11] 31.5% | [17] 16.2%

N#Cc1cc(-c2cc3ccccc3o2)oc1N
active: [3] 2.76% | [5] 9.76% | [6] -4.4% | [7] -5.69% | [20] 2.52% | [11] -5.2% | [12] -27.1% | [15] -28.1% | [16] -45% | [19] 9.98%
inactive: [1] 11.4% | [2] 17.4% | [4] 20% | [8] 11.7% | [9] 12.9% | [14] 29% | [18] 26.4%

Cc1ccc(NC(=O)CSc2nc3ccccc3c(=O)n2CCc2ccccc2)c(C(=O)O)c1
inactive: [1] 101% | [2] 101% | [3] 90.9% | [4] 94.4% | [5] 110% | [6] 90.1% | [7] 98% | [8] 90.5% | [9] 103% | [10] 117% | [12] 90.6% | [14] 104% | [15] 91.8% | [16] 104% | [17] 98.1% | [18] 97.8% | [19] 107%

CC1(O)CCC2CC3OC3(C)CCC3OC3(C)CCC1C2(C)C (configuration not stated)
inactive: [1] 105% | [2] 108% | [3] 114% | [4] 98.8% | [5] 112% | [6] 98.1% | [7] 90.7% | [8] 99.7% | [9] 106% | [20] 113% | [11] 110% | [12] 102% | [14] 107% | [15] 89.6% | [16] 119% | [18] 103% | [19] 105%

N=C(N)c1ccc(-c2ccc(-c3cccs3)s2)cc1
active: [3] 2.2% | [5] -72.4% | [7] -44.8% | [9] -96.6% | [10] 0.967% | [20] -56% | [11] -80.1% | [19] 0.674%
inactive: [1] 83.8% | [2] 82.3% | [4] 86.6% | [6] 76.4% | [12] 75.8% | [13] 75.8% | [14] 101% | [15] 16.4% | [16] 89.5% | [17] 34.6% | [18] 30.3%

Oc1[nH]c2ccc(Cl)cc2c1/C=c1/ccc2c(c1)N=C(c1cccs1)N=2
inactive: [1] 64.4% | [2] 85% | [3] 78.4% | [4] 83.1% | [5] 66.1% | [6] 53.3% | [7] 63.5% | [8] 66.7% | [9] 73% | [10] 58.7% | [20] 30.9% | [12] 91.2% | [13] 49.7% | [15] 41.4% | [16] 81.3% | [17] 48.5% | [18] 77.1% | [19] 55.4%

COc1cccc(C2C3=C(COC3=O)N(CCO)c3cc(OC)ccc32)c1 (configuration not stated)
active: [2] 0.496% | [5] 0.788% | [6] -34.8% | [9] -16.4% | [10] -4.6% | [12] 8.33% | [15] -20.3% | [16] -6.71% | [18] 6.29%
inactive: [1] 26.3% | [3] 44% | [4] 30.3% | [7] 18% | [8] 27.9% | [20] 17.1% | [13] 15.9% | [14] 31.6% | [19] 11.3%

CCOC(=O)CNC(=O)CCCCSc1ncnc2nc[nH]c12
inactive: [1] 113% | [2] 94.5% | [3] 173% | [4] 96.2% | [5] 97% | [6] 102% | [7] 109% | [8] 97.9% | [9] 111% | [10] 113% | [20] 85.7% | [12] 108% | [14] 113% | [15] 127% | [16] 91.2% | [17] 81.2% | [18] 100% | [19] 101%

CC1CN(Cc2ccccc2)C(=O)NC1=O (configuration not stated)
inactive: [1] 110% | [2] 106% | [3] 122% | [4] 105% | [5] 109% | [6] 91.8% | [7] 103% | [8] 112% | [9] 108% | [20] 108% | [11] 106% | [12] 107% | [13] 124% | [14] 103% | [15] 126% | [16] 107% | [17] 102% | [18] 111% | [19] 112%

COc1ccc2c(c1)[n+]([O-])c(C#N)c(NC(=O)c1ccco1)[n+]2[O-]
inactive: [1] 99.9% | [2] 97.7% | [3] 95.2% | [4] 93.7% | [5] 107% | [6] 98.1% | [7] 111% | [8] 105% | [9] 96.2% | [20] 92.8% | [11] 103% | [12] 92.3% | [14] 107% | [15] 99.9% | [16] 107% | [18] 104% | [19] 99%
